Methyltransferases: Primary Screen for Target Class Profiling of Small Molecule Inhibitors of Methyltransferases; AID 1745853, 2022; purified enzyme, MTase-Glo SAH luminescence; active compounds read low; 3.9% of 25,000 active; calls only at 40 µM; call rule not given here
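Each enzyme was assayed with SAM and its substrate. SAH formation detected by MTase-Glo luminescence; single-point 40 uM screen[…].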
Each line names hits and unclear results; the compound was inactive in the other large screens; ! = not confirmed by another sample. Only a selection was taken, and hits are over-represented in it overall.

COc1cc(C(=O)OC[C@H]2O[C@@H](Oc3ccccc3/C=C/C(=O)O)[C@H](O)[C@@H](O)[C@@H]2O)cc(OC)c1OC	Methyltransferases active
CCc1ccccc1N1C(=O)c2cc(-c3ccc(OC)cc3)nn2CC1(C)C(=O)NCc1ccccc1OC (stereo not drawn)	none
O=C(Nc1ccccc1F)N1Cc2c(sc3c2CCCC3)-n2cccc2C1c1cccc(F)c1 (stereo not drawn)	none
Cc1ccc(CN2C(=O)c3cc(-c4ccco4)nn3CC2(C)C(=O)NC2CCCCCC2)cc1 (stereo not drawn)	none
COc1ccc(Cn2c(=O)c3ccccc3n3c(-c4ccc(O)cc4)nnc23)cc1	none
Cn1c(=O)c(-c2c(Cl)cccc2Cl)cc2cnc(Nc3cccc(C(=O)O)c3)nc21	none
CN(C)[C@@H]1C[C@@H](CO)N(C(=O)c2csc3nc(-c4ccccc4Cl)cn23)C1	none
CC(C)c1cc2n(n1)CC(C)(C(=O)NC1CCCCCC1)N(Cc1ccccc1Cl)C2=O (stereo not drawn)	none
C=C[C@H]1[C@H](O[C@@H]2O[C@H](CO)[C@@H](O)[C@H](O)[C@H]2O)OC=C(C(=O)OC)[C@H]1CCO	Methyltransferases active
Cc1cc2c(cc3n2CC(C)(C(=O)NC2CCCCCC2)N(C2CCCC2)C3=O)o1 (stereo not drawn)	none
CCCNc1nc2c(-c3cccc(F)c3)nnn2c2ccc(Cl)cc12	none
Cc1cc2c(cc3n2CC(C)(C(=O)NC2CCCCCCC2)N(CCC(C)C)C3=O)o1 (stereo not drawn)	none
COc1cccc(CNC(=O)Nc2cccc(-c3ccc(N4CCCCC4)nn3)c2)c1	none
O=C1c2ccccc2-c2nc3nnnn3nc21 (tested in a mixture with another compound)	Methyltransferases active
C=C[C@H]1[C@H](O[C@@H]2O[C@H](CO)[C@@H](O)[C@H](O)[C@H]2O)OC=C(C(=O)OC)[C@H]1CCOC(=O)c1cc(O)c(O)c(O)c1	Methyltransferases active
CC(=O)O[C@H]1[C@@H](O)[C@H](O[C@H]2[C@@H]3C=CO[C@@H](O[C@H]4O[C@@H](CO)[C@H](O)[C@@H](O)[C@@H]4O)[C@@H]3[C@@]3(CO)O[C@@H]23)O[C@@H](C)[C@@H]1OC(=O)/C=C/c1ccccc1	none
O=C1CC(=O)Nc2cc(S(=O)(=O)Nc3ccc(Br)cc3F)ccc2N1	none
O=C(CCc1nnc2n(Cc3ccc(F)cc3)c(=O)c3ccccc3n12)NCc1ccc(F)cc1	none
CC(C)c1ccc(N2C(=O)CSc3c(c4ccccc4n3C)C2C(=O)NCc2ccccc2)cc1 (stereo not drawn)	none
COc1cc([C@@H]2Nc3c(Cl)cccc3[C@@H]3C=CC[C@@H]32)cc(Br)c1OC	none
COc1ccccc1CN1C(=O)c2cc3oc(C)cc3n2CC1(C)C(=O)NC1CCCCCCC1 (stereo not drawn)	none
CCN1C(=O)c2cc3ccccc3n2CC1(C)C(=O)NCC(=O)NCCc1ccccc1C (stereo not drawn)	none
CC1C(OC(=O)c2ccccc2)C(O)C2C(C(=O)O)=COC(OC3OC(CO)C(O)C(O)C3O)C12 (stereo not drawn)	none
CCCN1C(=O)c2c(C(=O)NCc3ccc(CC)cc3)ncn2CC1(C)C(=O)NC1CCCC1 (stereo not drawn)	none
CC(C)Cn1c(=O)c2ccccc2n2c(SCc3ccc(F)cc3)nnc12	none
Cc1ccc(NC(=O)Cn2c(=O)oc3cc(S(=O)(=O)N4CCCC4)ccc32)cc1Cl	none
COc1ccc(CNC(=O)C2CCN(C(=O)c3oc4cc5sc(N(C)C)nc5cc4c3C)CC2)cc1	none
CSC(=O)OCC1=C[C@@H]2OC(=O)C3=CO[C@@H](O[C@@H]4O[C@H](CO)[C@@H](O)[C@H](O)[C@H]4O)[C@H]1[C@@H]32	Methyltransferases active
COc1ccc(-c2cc3n(n2)CC(C)(C(=O)NCc2ccccc2OC)N(c2ccc(F)cc2F)C3=O)cc1 (stereo not drawn)	none
COc1ccc(OC)c2c1cc1n2CC(C)(C(=O)NC2CCCC2)N(Cc2ccccc2)C1=O (stereo not drawn)	none
CN1C(=O)c2cc(NC(=O)c3cc(-c4ccncc4)nc4ccccc34)ccc2N2CCN=C12	none
CCOCCCN1C(=O)c2cc3ccc(OC)cc3n2CC1(C)C(=O)NC1CCCCC1 (stereo not drawn)	none
Cc1[nH]c2ccccc2c1CCNCc1ccc(/C=C/C(=O)NO)cc1	Methyltransferases active
CN(C(=O)Cn1nc2n(C)c(=O)c3ccc(C(=O)NC4CCCC4)cc3n2c1=O)c1ccccc1	none
C/C(=C\CCC(C)(C)O)CCO[C@@H]1O[C@H](CO[C@@H]2O[C@@H](C)[C@H](O)[C@@H](O)[C@H]2O)[C@@H](O)[C@H](O)[C@H]1O	none
C=CC(C)(O)CC/C=C(\C)C(=O)O[C@@H]1[C@@H](O)[C@H](OC(C)(C=C)CC/C=C(\C)C(=O)O[C@@H]2O[C@H](CO)[C@@H](O)[C@H](O)[C@H]2O)O[C@H](CO)[C@H]1OC(=O)/C(C)=C/CCC(C)(O)C=C (stereo partly drawn)	none
CC(=O)Nc1cccc(-c2n[nH]c3c2CC(=O)N(CCOc2ccccc2)C3)c1	none
CCOC(=O)c1ccc(Nc2ncnc3ccc(Br)cc23)cc1	none
CC(=O)N(C)C1(c2ccccc2)CCN(CCC[C@]2(c3ccc(Cl)c(Cl)c3)CCCN(C(=O)c3ccccc3)C2)CC1	Methyltransferases active
O=[N+]([O-])c1ccc(CNc2nc(NCc3cccc(C(F)(F)F)c3)nc3nc[nH]c23)cc1	Methyltransferases active!
O=C(NCCCc1ccccc1)c1cccc(-c2cc(O)c3ncccc3c2)c1	Methyltransferases active
Cc1ccc(NC(=O)c2ccc(CN3CCNCC3)cc2)cc1Nc1nccc(-c2cccnc2)n1	none
COc1ccc(CN2C(=O)c3cc4ccccc4n3CC2(C)C(=O)NCCC(C)C)cc1 (stereo not drawn)	none
CCCn1c(=O)c2ccc(C(=O)NC(C)C)cc2n2c(=O)n(Cc3ccc(C)cc3)nc12	none
COc1cc2ncnc(N3CCC(Oc4cnc5ccccc5n4)C3)c2cc1OC (stereo not drawn)	none
COC(=O)C1=CO[C@@H](O[C@@H]2O[C@H](CO)[C@@H](O)[C@H](O)[C@H]2O)[C@@H]2[C@@H](C(=O)OC)[C@@H](O)C(O)[C@H]12 (stereo partly drawn)	none
CN(C)c1ccc(/C=C2\C(=O)Nc3ccccc32)cc1	Methyltransferases active
CC(C)CN(CCN1C(=O)c2cc3occc3n2CC1(C)C(=O)NC1CCCCCC1)CC(C)C (stereo not drawn)	none
O=C(O)c1cc(N(Cc2ccc(C3CCCCC3)cc2)C(=O)c2ccc(Oc3ccccc3)cc2)ccc1O	Methyltransferases active
CC1(C(=O)NCc2ccccc2)Cn2c(cc3ccccc32)C(=O)N1C1CC1 (stereo not drawn)	none
CCN1CC(C(=O)N(C)Cc2ccc(Oc3ccccc3)cc2)CCC1=O (stereo not drawn)	none
COc1ccc2cc3n(c2c1)CC(C)(C(=O)NC1CCCCC1)N(Cc1cccs1)C3=O (stereo not drawn)	none
CN(C)C/C=C/C(=O)Nc1ccc(C(=O)Nc2cccc(Nc3ncc(Cl)c(-c4c[nH]c5ccccc45)n3)c2)cc1	Methyltransferases active
CC(C(=O)NCc1cccc(F)c1)n1ccc2cc(S(=O)(=O)N3CCCCC3)ccc21 (stereo not drawn)	none
CC(O)(CC(=O)O)CC(=O)OCc1ccc(O[C@@H]2O[C@H](CO)[C@@H](O)[C@H](O)[C@H]2O)cc1 (stereo partly drawn)	Methyltransferases active
O=C(Nc1ccc(Oc2ccnc3[nH]ccc23)c(F)c1)c1cccn(-c2ccc(F)cc2)c1=O	none
CCCn1c(=O)c2cc(Cl)ccc2n2c(SCc3cccc(F)c3)nnc12	none
CC1(C)CC[C@]2(C(=O)O[C@@H]3O[C@H](CO)[C@@H](O)[C@H](O)[C@H]3O)CC[C@]3(C)C(=CCC4[C@@]5(C)CC[C@H](O[C@@H]6O[C@H](C(=O)O)[C@@H](O)[C@H](O)[C@H]6O)C(C)(C)C5CC[C@]43C)C2C1 (stereo partly drawn)	none
O=c1c2ccccc2n2c(=O)n(Cc3ccccc3F)nc2n1Cc1ccc(F)cc1	none
CCN1CCN(Cc2ccc(NC(=O)Nc3ccc(Oc4cc(NC)ncn4)cc3)cc2C(F)(F)F)CC1	Methyltransferases active
CC1CCC(NC(=O)C2(C)Cn3c(ccc3-c3ccco3)C(=O)N2Cc2ccccn2)CC1 (stereo not drawn)	none

Source: PubChem
